WRN inhibitor – inhibitors of human WRN helicase; Q14191; WRN helicase unwinding, fluorescent forked duplex, kinetic; Potency, µM (titrated, usually from 114 µM), without a hit: at the top dose activity change, negative = inhibition, hits mostly inhibitors; actives 0.46% (n = 360,000); AID 651768; also: potency is read from the fitted curve at half-maximal effect; % is scaled to controls: 0 for no effect and ±100 for the full control effect; nearly all actives have a fitted effect of over 55% in size
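WRN at 20 nM final was preincubated with compound for 15 min at room temperature; reaction started with 100 nM forked duplex oligonucleotide carrying fluorophore and quencher plus 2 mM ATP (final). Unwinding followed kinetically by red fluorescence (ex 525/em 598 nm).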
Tb PFK inh-1 – blocks T. brucei phosphofructokinase; O15648; T. brucei PFK, ADP-Glo luminescence; Potency, µM (doses to about 57.5 µM), for inactives: at the top dose activity, negative = inhibition, hits mostly inhibitors; actives 0.17% (n = 330,000);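 also: potency is read from the fitted curve at half-maximal effect; 0% = uninhibited 1x PFK enzyme wells and -100% = no-enzyme wells; nearly all actives have a fitted effect of over 60% in size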
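Luminescent ADP detection (ADP-Glo, two-step: ATP depletion then ADP-to-ATP conversion for luciferase) reported PFK activity after 45 min room-temperature reaction of 1.25 nM enzyme with 0.5 mM F6P and 0.1 mM ATP at pH 8.0.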
PI5P4K alpha inh – PI5P4K alpha (human) kinase inhibition | AID 652105 | PI5P4Kalpha enzyme, ADP-Glo luminescence, 60 min; stronger effect = lower value | actives 1.2% (n = 330,000) | max response, %; active = max response of -50% or lower; inconclusive = between -30% and -50%; inactive = -30% or higher; also: value at the top dose of about 77 µM; % is scaled to controls: 0 for no effect and ±100 for the full control effect
Target sequence (P48426 whole entry, looked up): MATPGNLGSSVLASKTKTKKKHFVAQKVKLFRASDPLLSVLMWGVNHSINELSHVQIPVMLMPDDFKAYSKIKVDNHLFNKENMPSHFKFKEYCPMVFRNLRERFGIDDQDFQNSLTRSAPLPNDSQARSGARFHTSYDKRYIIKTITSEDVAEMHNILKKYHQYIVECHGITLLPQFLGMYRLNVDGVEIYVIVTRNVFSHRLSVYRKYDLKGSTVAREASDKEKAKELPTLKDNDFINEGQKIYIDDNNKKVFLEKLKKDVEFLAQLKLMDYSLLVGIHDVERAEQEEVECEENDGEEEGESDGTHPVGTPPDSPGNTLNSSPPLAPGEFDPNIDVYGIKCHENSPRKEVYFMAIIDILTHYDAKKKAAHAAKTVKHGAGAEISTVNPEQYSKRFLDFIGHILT
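ADP-Glo luminescence end-point read after a 60 min room-temperature kinase reaction of PI5P4Kalpha plus substrate, initiated with ATP at 5 microM final. Buffer: 0.038 M HEPES pH 7.4, EGTA, 0.1% CHAPS, 5% DMSO.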
TDP1 block – blocks human tyrosyl-DNA phosphodiesterase 1; Q9NUW8; actives 0.28% (n = 350,000); Potency, µM (top dose mostly 130 µM), inactives show top-dose activity change, negative = inhibition, usual class: inhibitors; recombinant TDP1, AlphaScreen DNA substrate cleavage; also: potency is read from the fitted curve at half-maximal effect; % is scaled to controls: 0 for no effect and ±100 for the full control effect; nearly all actives have a fitted effect of over 40% in size
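Compounds were preincubated with Tdp1 (1 nM final) for 15 min at room temperature before substrate (15 nM final) started a 5 min reaction; beads (10 ug/ml final) were then added for 10 min before AlphaScreen detection.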
Tb PGK inh – T. brucei PGK inhibition; P07378; PGK/GAPDH coupled, Kinase-Glo luminescence, 60 min; Potency, µM (titrated, usually from 57.5 µM), inactives show at the highest dose activity change, negative = inhibition, actives largely listed as inhibitors; actives 0.043% (n = 380,000); also: potency is read from the fitted curve at half-maximal effect; % is scaled to controls: 0 for no effect and ±100 for the full control effect; nearly all actives have a fitted effect of over 60% in size
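Recombinant glycosomal PGK reaction used 1,3-bisphosphoglycerate generated in-well by GAPDH (100nM final) in 100mM TEA pH 7.6, 5mM MgCl2, 0.01% Tween-20. After 60 minutes at room temperature, ATP was read by Kinase-Glo Plus luminescence end-point.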
FEN1 inh – blocks human flap endonuclease 1; Recombinant FEN1 flap cleavage, fluorescence, 15 min; Potency, µM (highest dose often 114 µM), for the others: at the top dose activity change, negative = inhibition, actives largely listed as inhibitors; actives 0.35% (n = 390,000); also: potency is read from the fitted curve at half-maximal effect; % is scaled to controls: 0 for no effect and ±100 for the full control effect; nearly all actives have a fitted effect of over 65% in size
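Enzyme 10 nM, 15 min RT preincubation with compound; start with substrate 50 nM final; reads at 0 and 15 min; qHTS titration, four-parameter Hill fit.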
TbPFK ATP – Tb phosphofructokinase inhibition, orthogonal luminescence. Potency, µM (titrated, usually from 57.5 µM), without a hit: top-dose inhibition. shares compounds with Tb PFK inh-1. actives 47% (n = 1,100). AID 504636. Tb PFK enzyme, ATP depletion, Kinase-Glo Plus luminescence; calls by dose curve; also: potency is read from the fitted curve at half-maximal effect; nearly all actives have a fitted effect of over 60% in size
Tb PFK inh-2 – validation of T. brucei phosphofructokinase inhibitors. shares compounds with Tb PFK inh-1. purified T. brucei PFK, ADP-Glo luminescence, 45 min. Potency, µM (top dose mostly 57.5 µM), for inactives: at the top dose activity change, negative = inhibition, usual class: inhibitors. actives 41% (n = 1,100);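 also: potency is read from the fitted curve at half-maximal effect; plate controls were full PFK enzyme control for no effect and no enzyme control for full effect; nearly all actives have a fitted effect of over 60% in size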
Numbers without * were called inactive; i = inactive; ? = inconclusive; nt = not tested or not shown; [ ] = remark or other dose. An excerpt weighted towards active compounds, which were near 1.5% of everything screened. Unless noted, calls follow the shape of the dose curve; as a rule, active = well fitted curve in the direction sought with a large enough effect; inconclusive = small, poorly fitted or top-dose-only effect, or another doubt; inactive = no such curve, though single readings can be large; an effect the other way counts as inactive or inconclusive.

SMILES | WRN inhibitor | Tb PFK inh-1 | PI5P4K alpha inh | TDP1 block | Tb PGK inh | FEN1 inh | TbPFK ATP | Tb PFK inh-2
COc1cc(/C=C(\C#N)C(=O)c2ccc(O)c(O)c2)cc(I)c1O | 1.2µM* | 1.7µM* | -85* | 6%[56.1 µM] | ? | 3.5µM* | 6% | -17%
COCCNC(=O)N1[C@H]2CC[C@@H]1C(C(=O)OC)=C(c1ccc(OC)c(OC)c1)C2 | -4% | -2% | -1 | -1% | 6% | 20% | nt | nt
C=C(C)[C@H]1O[C@H]2CC[C@@]3(C)[C@@](O)(CC[C@H]4[C@@H]5OC(C)(C)[C@H]6C[C@@H]7C(=C)Cc8c(Cl)cc9[nH]c(c5c9c8[C@@]76O)[C@@]43C)[C@]23O[C@@H]3[C@H]1O | nt | nt | nt | 12% | nt | nt | nt | nt
CS(=O)(=O)N1Cc2ccccc2CC1C(=O)OCC(=O)Nc1ccc2ccccc2c1 (centres undefined) | -35% | ? | nt | -5% | -4% | -9% | ? | -23%
O=C(OCc1cccc(C(F)(F)F)c1)c1ccc[nH]c1=O | 4% | 6µM* | 2 | 9% | -8% | -5% | 3µM* | 5.4µM*
Cc1ccc(NS(=O)(=O)c2cc(NC(=O)c3ccc4c(c3)NC(=O)CS4)ccc2C)c(C)c1 | ? | 21µM* | -18 | 5% | i | -9% | 15µM* | 24µM*
Cc1ccc(NC(=O)COc2ccc(Cl)cc2Cl)cc1S(=O)(=O)N1CCOCC1 | -7% | ? | 9 | -4% | -1% | -7% | ? | ?
Cc1ccc(S(=O)(=O)CCC(=O)c2cccc([N+](=O)[O-])c2)cc1 | 14µM* | 13µM* | ? | 6% | -2% | -25% | 21µM* | ?
CC(=O)O[C@H]1C[C@@H](O[C@@H]2[C@H](C)O[C@H](O[C@@H]3[C@H](C)O[C@H](O[C@@H]4CC[C@@]5(C)[C@@H](CC[C@]6(C)[C@]5(C)C[C@H](O)[C@]5(C)[C@@H](C7=CC(=O)OC7)CC[C@@]56O)C4)C[C@@H]3O)C[C@@H]2O)O[C@@H](C)[C@H]1O[C@H]1O[C@@H](CO)[C@@H](O)[C@@H](O)[C@@H]1O | nt | nt | nt | 3%[21 µM] | nt | nt | nt | nt
O=C(C(Cc1ccccc1)NS(=O)(=O)c1cccc2nsnc12)N1CCC2(CC1)OCCO2 (centres undefined) | -1% | -2% | -13 | 8% | -1% | -9% | nt | nt
O=C(O)c1ccccc1C(=O)Nc1ccc(Br)c(C(F)(F)F)c1 | 1% | ? | -1 | 1% | -4% | 7% | 2% | 0%
O=C(Nc1ccc(F)c(Cl)c1)Nn1cnnc1 | nt | 17µM* | nt | 5% | nt | nt | ? | ?
C=CCN1CCC2(C)c3cc(O)ccc3C[C@H]1[C@H]2C | nt | nt | nt | 9%[56.1 µM] | nt | nt | nt | nt
O=C1NC(=Nc2ccccc2)S/C1=C\C=C\c1ccco1 | 50µM* | 7.6µM* | -94* | 3% | -6% | ? | ? | ?
CC[C@H](CO)NC(=O)[C@H]1C=C2c3cccc4[nH]cc(c34)C[C@@H]2N(C)C1 | nt | nt | nt | 4%[56.1 µM] | nt | nt | nt | nt
COC(=O)[C@@H]1[C@@H](O)[C@@]2(O)c3c(OC)cc(OC)cc3O[C@@]2(c2ccc(OC)cc2)[C@H]1c1ccccc1 | nt | nt | nt | 7%[21 µM] | nt | nt | nt | nt
O=C1C=C2C=CC3C[C@@]2(O1)C1CCCCN31 (some centres undefined) | nt | nt | nt | 9% | nt | nt | nt | nt
O=C(COc1ccc(/C=C\[N+](=O)[O-])cc1)N1CCOCC1 | -14%[11.6 µM] | ? | -2 | 6% | 3% | 20% | -22% | ?
O=C(COc1ccc([N+](=O)[O-])cc1)Nc1cc(C(=O)O)cc(C(=O)O)c1 | -9% | ? | 7 | 0% | -10% | -6% | 13µM* | 27µM*

Bioassay records: PubChem, National Center for Advancing Translational Sciences (NCATS)
